The panel holds about 79,000 compounds, 15% with a hit somewhere; the sample as a whole holds those more often. Active and inactive are the calls of the source. Cut-off read from the data, not from the text of the source: active = growth inhibition above about 70%; inactive = the rest.
Experiments:
[1] = NCI Yeast Anticancer Drug Screen. Data for the rad50 strain (AID 155);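 note: 0% = growth of vehicle-only cultures of the same strain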; conditions: S. cerevisiae rad50 strain growth inhibition, stronger effect = higher value
In short: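 DNA repair mutant yeast, compound exposure, growth read-out; inhibition is taken relative to vehicle.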

[2] = NCI Yeast Anticancer Drug Screen. Data for the mec2-1 strain (AID 157); conditions: S. cerevisiae mec2-1 strain, stronger effect = higher value
In short: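 Each compound was tested on mec2-1 yeast, a strain altered in DNA damage repair or cell cycle control. Growth inhibition is reported relative to vehicle.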

[3] = NCI Yeast Anticancer Drug Screen. Data for the sgs1 mgt1 strain (AID 161);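 note: 0% = growth of cultures given vehicle only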; conditions: S. cerevisiae sgs1 mgt1 strain, stronger effect = higher value
In short: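 Test agents were incubated with a DNA-repair-mutant yeast strain. Growth was then read and compared against vehicle-treated controls.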

[4] = NCI Yeast Anticancer Drug Screen. Data for the cln2 rad14 strain (AID 165);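 note: 0% = growth equal to vehicle treated cultures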; conditions: S. cerevisiae cln2 rad14 strain, stronger effect = higher value
In short: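 Test compounds were added to cln2 rad14 yeast cultures; inhibition of growth was then determined by comparison with vehicle treatment.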

[5] = NCI Yeast Anticancer Drug Screen. Data for the bub3 strain (AID 167); conditions: S. cerevisiae bub3 mutant strain, stronger effect = higher value
In short: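 In this screen, a yeast mutant lacking normal mitotic checkpoint function is challenged with compound. Relative growth versus vehicle gives the inhibition value.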

[6] = NCI Yeast Anticancer Drug Screen. Data for the wt2 strain (AID 169);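 note: 0% = growth of vehicle-treated yeast cultures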; conditions: S. cerevisiae wt2 strain growth inhibition, stronger effect = higher value
In short: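 The panel's yeast strains carry defined changes in DNA repair or cell cycle genes. Each strain is grown with compound, and growth loss is scored relative to vehicle.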

[7] = NCI Yeast Anticancer Drug Screen. Data for the mlh1 rad18 strain (AID 175); conditions: S. cerevisiae mlh1 rad18 strain growth inhibition, stronger effect = higher value
In short: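 Inhibition values reflect reduced growth of mutant yeast versus vehicle-treated controls following compound exposure; the mutations affect DNA damage repair.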

[8] = at 5.0 µM (retest, dose inferred, filed as 0.5)
[9] = at 50.0 µM (retest, dose inferred, filed as 5.0)

Measured: growth inhibition

Cc1c2ccccc2c(C=O)c2ccccc12
active: [1]; [9] 96% | [1]; at 50.0 µM 86.2% | [2]; [9] 99% | [2]; at 50.0 µM 89% | [3]; at 50.0 µM 91.2% | [4]; at 50.0 µM 88.2% | [5]; at 50.0 µM 88.5% | [6]; at 100.0 µM 93% | [7]; [9] 99% | [7]; at 50.0 µM 87.4%
inactive: [1]; [8] 40% | [2]; [8] 44% | [3]; [8] -13% | [3]; [9] 57% | [4]; [8] 50% | [4]; [9] 59% | [5]; [8] 2% | [5]; [9] 67% | [6]; at 1.2 µM -11% | [6]; at 3.7 µM -16% | [6]; at 11.0 µM -4% | [6]; at 33.0 µM 23% | [7]; [8] 40%

c1ccc2nc3c(ccc4ccccc43)cc2c1
inactive: [1]; [8] 22% | [1]; [9] 31% | [2]; [8] 41% | [2]; [9] 45% | [3]; [8] -17% | [4]; [8] 5% | [4]; at 50.0 µM 68.7% | [5]; [8] 0% | [6]; at 1.2 µM 18% | [6]; at 3.7 µM 16% | [6]; at 11.0 µM 64% | [7]; [8] 20% | [7]; [9] 49%
active: [1]; at 50.0 µM 86% | [2]; at 50.0 µM 75.9% | [3]; [9] 94% | [3]; at 50.0 µM 84.5% | [4]; [9] 91% | [5]; [9] 99% | [5]; at 50.0 µM 84% | [6]; at 33.0 µM 94% | [6]; at 100.0 µM 89% | [7]; at 50.0 µM 83%

COc1ccc(Cc2ccc(O)cc2)cc1
inactive: [1]; [8] 41% | [1]; at 50.0 µM 33.3% | [2]; [8] 40% | [2]; at 50.0 µM 27.8% | [3]; [8] -9% | [3]; [9] 47% | [3]; at 50.0 µM 52.8% | [4]; [8] 42% | [4]; [9] 8% | [4]; at 50.0 µM -20.9% | [5]; [8] -16% | [5]; [9] 49% | [5]; at 50.0 µM 30.9% | [6]; at 1.2 µM -12% | [6]; at 3.7 µM -8% | [6]; at 11.0 µM -9% | [6]; at 33.0 µM 6% | [6]; at 100.0 µM 11% | [7]; [8] 27% | [7]; [9] 54% | [7]; at 50.0 µM 28.8%
active: [1]; [9] 79% | [2]; [9] 88%

CC(C)N1CSC(=S)N(Cc2ccccc2)C1
inactive: [1]; [8] 55% | [2]; [8] 46% | [3]; [8] -5% | [3]; at 50.0 µM 46.3% | [4]; [8] 56% | [4]; at 50.0 µM 19.5% | [5]; [8] 6% | [6]; at 1.2 µM 0% | [6]; at 3.7 µM 7% | [6]; at 11.0 µM 23% | [6]; at 33.0 µM 55% | [6]; at 100.0 µM 67% | [7]; [8] 30% | [7]; [9] 66% | [7]; at 50.0 µM 59.5%
active: [1]; [9] 91% | [1]; at 50.0 µM 77.7% | [2]; [9] 92% | [2]; at 50.0 µM 81.5% | [3]; [9] 98% | [4]; [9] 92% | [5]; [9] 92% | [5]; at 50.0 µM 88.2%

CC[N+](C)(C)c1ccccc1
inactive: [1]; [8] 42% | [1]; at 50.0 µM 61.8% | [2]; [8] 48% | [2]; at 50.0 µM 26.7% | [3]; [8] -40% | [3]; [9] 1% | [3]; at 50.0 µM 48.2% | [4]; [8] 46% | [4]; [9] 24% | [4]; at 50.0 µM 17.9% | [5]; [8] -1% | [5]; [9] 28% | [6]; at 1.2 µM -24% | [6]; at 3.7 µM -23% | [6]; at 11.0 µM -25% | [6]; at 33.0 µM -16% | [6]; at 100.0 µM -24% | [7]; [8] 45% | [7]; at 50.0 µM 28.9%
active: [1]; [9] 90% | [2]; [9] 93% | [5]; at 50.0 µM 74.2% | [7]; [9] 82%

COc1ccc(CC(=O)c2ccc(O)cc2O)cc1
active: [1]; [9] 90% | [2]; [9] 80% | [3]; [9] 73% | [4]; [9] 76% | [5]; [9] 71% | [5]; at 50.0 µM 77.1% | [6]; at 100.0 µM 91% | [7]; [9] 97%
inactive: [1]; [8] 30% | [1]; at 50.0 µM 49.5% | [2]; [8] 38% | [2]; at 50.0 µM 42.3% | [3]; [8] -22% | [3]; at 50.0 µM 54.8% | [4]; [8] 64% | [4]; at 50.0 µM 52.2% | [5]; [8] -6% | [6]; at 1.2 µM -4% | [6]; at 3.7 µM -4% | [6]; at 11.0 µM -13% | [6]; at 33.0 µM 14% | [7]; [8] 19% | [7]; at 50.0 µM 53.1%

Fc1ccccc1-c1ncc(-c2ccccc2)o1
active: [1]; [9] 96% | [2]; [9] 94% | [4]; [9] 70% | [5]; [9] 82% | [7]; [9] 91%
inactive: [1]; [8] 65% | [1]; at 50.0 µM 23.4% | [2]; [8] 60% | [2]; at 50.0 µM 22.2% | [3]; [8] -14% | [3]; [9] 60% | [3]; at 50.0 µM 51.8% | [4]; [8] 39% | [4]; at 50.0 µM 13.7% | [5]; [8] 24% | [5]; at 50.0 µM 16.7% | [6]; at 1.2 µM -1% | [6]; at 3.7 µM -3% | [6]; at 11.0 µM -10% | [6]; at 33.0 µM -2% | [6]; at 100.0 µM 28% | [7]; [8] 36% | [7]; at 50.0 µM 4.3%

COc1cccc2c1C(=O)c1c(O)c3c(c(O)c1C2=O)C[C@@](O)(C(C)=O)C[C@@H]3OC1CC(O)C(O)C(C)O1 (stereo partly drawn)
active: [1]; [9] 95% | [1]; at 50.0 µM 84.7% | [2]; [9] 94% | [2]; at 50.0 µM 88.3% | [3]; [9] 94% | [3]; at 50.0 µM 85.2% | [4]; [9] 90% | [4]; at 50.0 µM 83.3% | [5]; [9] 96% | [5]; at 50.0 µM 85.3% | [7]; [9] 93%
inactive: [1]; [8] 45% | [2]; [8] 21% | [3]; [8] 25% | [4]; [8] 46% | [5]; [8] 34% | [7]; [8] 40%

Source: PubChem BioAssay (NCI)
